The text below walks through data of ChEMBL document CHEMBL1961873, “Compounds: GSK PKIS; Assays: Nanosyn kinase panel” (2012).

Assay [1] concerns the target Sphingosine kinase 1 (Homo sapiens) (UniProt Q9NYA1). The following applies: at 1 µM.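 Further: mean SPHK1 inhibition value reported from the GSK PKIS kinase panel screen.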
For assay [2], the target named is T1, Sphingosine kinase 2 (Homo sapiens) (UniProt Q9NRA0).
T1 sequence (whole entry): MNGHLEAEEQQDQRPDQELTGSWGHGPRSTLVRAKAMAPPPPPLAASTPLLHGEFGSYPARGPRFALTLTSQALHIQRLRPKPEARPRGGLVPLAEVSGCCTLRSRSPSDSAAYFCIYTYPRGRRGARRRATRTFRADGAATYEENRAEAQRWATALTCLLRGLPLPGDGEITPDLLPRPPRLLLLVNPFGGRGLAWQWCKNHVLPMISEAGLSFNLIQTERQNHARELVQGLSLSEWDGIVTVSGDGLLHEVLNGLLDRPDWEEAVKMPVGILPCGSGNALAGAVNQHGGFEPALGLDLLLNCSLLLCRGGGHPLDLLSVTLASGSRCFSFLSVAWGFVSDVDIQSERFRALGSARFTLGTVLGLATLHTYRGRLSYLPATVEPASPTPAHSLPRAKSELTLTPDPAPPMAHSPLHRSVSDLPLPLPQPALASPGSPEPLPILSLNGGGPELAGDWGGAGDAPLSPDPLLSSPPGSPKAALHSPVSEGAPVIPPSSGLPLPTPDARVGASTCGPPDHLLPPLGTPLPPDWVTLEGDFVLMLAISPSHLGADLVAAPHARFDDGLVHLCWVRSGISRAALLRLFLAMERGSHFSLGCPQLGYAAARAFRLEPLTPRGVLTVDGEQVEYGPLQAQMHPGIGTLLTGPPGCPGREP
Conditions: at 0.1 µM.

For assay [3], the target named is T1, Sphingosine kinase 2 (Homo sapiens). The following applies: at 1 µM.
The target of assay [4] is Casein kinase II subunit alpha (Homo sapiens) (UniProt P68400). The following applies: at 0.1 µM.
Chain of Casein kinase II subunit alpha (Homo sapiens) (P68400 whole entry, looked up): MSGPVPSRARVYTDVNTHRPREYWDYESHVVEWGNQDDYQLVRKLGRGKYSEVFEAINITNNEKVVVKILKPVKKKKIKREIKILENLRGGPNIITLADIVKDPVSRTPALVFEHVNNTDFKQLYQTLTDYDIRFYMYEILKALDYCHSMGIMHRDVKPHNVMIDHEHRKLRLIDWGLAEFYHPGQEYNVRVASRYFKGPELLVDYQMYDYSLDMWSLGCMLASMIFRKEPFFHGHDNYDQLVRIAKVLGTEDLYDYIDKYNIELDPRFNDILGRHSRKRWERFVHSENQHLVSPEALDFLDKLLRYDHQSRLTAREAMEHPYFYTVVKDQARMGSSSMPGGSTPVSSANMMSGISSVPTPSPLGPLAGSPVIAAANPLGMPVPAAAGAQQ
For assay [5] the target is unchanged. The following applies: at 1 µM.
In assay [6] the target is T2, Inhibitor of nuclear factor kappa-B kinase subunit alpha (Homo sapiens) (UniProt O15111).
T2 sequence (whole entry): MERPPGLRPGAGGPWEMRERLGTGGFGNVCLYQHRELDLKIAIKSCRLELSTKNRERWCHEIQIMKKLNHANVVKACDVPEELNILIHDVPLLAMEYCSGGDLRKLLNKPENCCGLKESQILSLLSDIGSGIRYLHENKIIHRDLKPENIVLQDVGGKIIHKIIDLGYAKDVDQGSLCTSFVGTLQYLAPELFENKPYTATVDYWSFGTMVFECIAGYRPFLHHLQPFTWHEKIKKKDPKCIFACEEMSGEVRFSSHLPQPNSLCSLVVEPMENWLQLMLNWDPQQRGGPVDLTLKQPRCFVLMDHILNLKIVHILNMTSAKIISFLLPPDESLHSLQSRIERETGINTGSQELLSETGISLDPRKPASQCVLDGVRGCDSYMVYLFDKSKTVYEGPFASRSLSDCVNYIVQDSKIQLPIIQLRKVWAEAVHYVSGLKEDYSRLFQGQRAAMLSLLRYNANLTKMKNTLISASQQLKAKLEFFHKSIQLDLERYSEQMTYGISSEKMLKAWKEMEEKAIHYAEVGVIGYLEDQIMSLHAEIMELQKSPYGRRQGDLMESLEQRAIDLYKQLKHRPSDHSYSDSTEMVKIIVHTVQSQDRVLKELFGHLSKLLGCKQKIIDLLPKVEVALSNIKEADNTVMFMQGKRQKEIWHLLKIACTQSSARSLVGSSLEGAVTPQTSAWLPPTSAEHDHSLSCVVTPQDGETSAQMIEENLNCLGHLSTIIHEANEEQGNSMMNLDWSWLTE
Conditions: at 0.1 µM.

Assay [7] addresses T2, Inhibitor of nuclear factor kappa-B kinase subunit alpha (Homo sapiens). Conditions: at 1 µM.
The target of assay [8] is T3, Inhibitor of nuclear factor kappa-B kinase subunit beta (Homo sapiens) (UniProt O14920).
T3 sequence (whole entry): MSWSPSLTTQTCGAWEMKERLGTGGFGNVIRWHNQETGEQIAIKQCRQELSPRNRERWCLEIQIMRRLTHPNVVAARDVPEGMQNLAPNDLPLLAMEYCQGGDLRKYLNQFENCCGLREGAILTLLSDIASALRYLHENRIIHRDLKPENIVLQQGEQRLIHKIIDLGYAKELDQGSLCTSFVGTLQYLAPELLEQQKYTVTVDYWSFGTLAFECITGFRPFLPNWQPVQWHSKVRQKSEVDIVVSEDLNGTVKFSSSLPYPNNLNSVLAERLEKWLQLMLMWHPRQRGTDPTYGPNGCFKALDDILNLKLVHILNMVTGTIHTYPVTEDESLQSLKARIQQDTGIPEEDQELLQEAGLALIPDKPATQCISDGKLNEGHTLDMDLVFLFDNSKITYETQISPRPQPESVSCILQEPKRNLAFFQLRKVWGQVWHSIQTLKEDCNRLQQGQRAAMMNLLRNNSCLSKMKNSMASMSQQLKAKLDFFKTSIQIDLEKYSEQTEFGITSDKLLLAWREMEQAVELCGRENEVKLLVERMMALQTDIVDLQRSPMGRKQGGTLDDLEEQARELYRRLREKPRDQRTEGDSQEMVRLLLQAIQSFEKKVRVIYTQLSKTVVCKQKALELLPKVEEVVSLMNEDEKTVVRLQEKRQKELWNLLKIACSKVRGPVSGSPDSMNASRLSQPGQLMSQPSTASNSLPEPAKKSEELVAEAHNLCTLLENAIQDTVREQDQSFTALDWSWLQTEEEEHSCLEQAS
Conditions: at 0.1 µM.

Assay [9] deals with T3, Inhibitor of nuclear factor kappa-B kinase subunit beta (Homo sapiens). Conditions: at 1 µM.
For assay [10], the target named is T4, Inhibitor of nuclear factor kappa-B kinase subunit epsilon (Homo sapiens) (UniProt Q14164).
T4 sequence (whole entry): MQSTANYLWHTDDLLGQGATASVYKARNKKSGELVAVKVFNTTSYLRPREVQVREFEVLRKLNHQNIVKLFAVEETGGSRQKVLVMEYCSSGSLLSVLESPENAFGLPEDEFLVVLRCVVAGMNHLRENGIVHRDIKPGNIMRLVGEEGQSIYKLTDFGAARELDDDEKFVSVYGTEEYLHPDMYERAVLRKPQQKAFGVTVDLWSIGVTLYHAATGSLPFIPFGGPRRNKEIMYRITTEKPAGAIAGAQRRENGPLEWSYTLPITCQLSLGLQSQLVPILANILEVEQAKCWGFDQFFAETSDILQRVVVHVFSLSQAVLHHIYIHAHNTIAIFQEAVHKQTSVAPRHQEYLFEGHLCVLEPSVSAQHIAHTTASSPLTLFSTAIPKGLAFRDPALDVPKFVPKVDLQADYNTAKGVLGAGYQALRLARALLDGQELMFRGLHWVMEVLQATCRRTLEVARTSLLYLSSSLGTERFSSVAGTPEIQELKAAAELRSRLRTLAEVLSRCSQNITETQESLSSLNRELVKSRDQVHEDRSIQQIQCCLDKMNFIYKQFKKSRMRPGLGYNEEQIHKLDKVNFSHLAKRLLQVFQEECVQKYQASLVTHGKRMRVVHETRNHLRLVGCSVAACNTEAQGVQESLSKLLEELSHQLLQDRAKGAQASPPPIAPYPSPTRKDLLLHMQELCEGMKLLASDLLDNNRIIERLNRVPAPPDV
The following applies: at 0.1 µM.

The target of assay [11] is T4, Inhibitor of nuclear factor kappa-B kinase subunit epsilon (Homo sapiens). The following applies: at 1 µM.
Assay [12] deals with T5, Serine/threonine-protein kinase Nek1 (Homo sapiens) (UniProt Q96PY6).
T5 sequence (whole entry): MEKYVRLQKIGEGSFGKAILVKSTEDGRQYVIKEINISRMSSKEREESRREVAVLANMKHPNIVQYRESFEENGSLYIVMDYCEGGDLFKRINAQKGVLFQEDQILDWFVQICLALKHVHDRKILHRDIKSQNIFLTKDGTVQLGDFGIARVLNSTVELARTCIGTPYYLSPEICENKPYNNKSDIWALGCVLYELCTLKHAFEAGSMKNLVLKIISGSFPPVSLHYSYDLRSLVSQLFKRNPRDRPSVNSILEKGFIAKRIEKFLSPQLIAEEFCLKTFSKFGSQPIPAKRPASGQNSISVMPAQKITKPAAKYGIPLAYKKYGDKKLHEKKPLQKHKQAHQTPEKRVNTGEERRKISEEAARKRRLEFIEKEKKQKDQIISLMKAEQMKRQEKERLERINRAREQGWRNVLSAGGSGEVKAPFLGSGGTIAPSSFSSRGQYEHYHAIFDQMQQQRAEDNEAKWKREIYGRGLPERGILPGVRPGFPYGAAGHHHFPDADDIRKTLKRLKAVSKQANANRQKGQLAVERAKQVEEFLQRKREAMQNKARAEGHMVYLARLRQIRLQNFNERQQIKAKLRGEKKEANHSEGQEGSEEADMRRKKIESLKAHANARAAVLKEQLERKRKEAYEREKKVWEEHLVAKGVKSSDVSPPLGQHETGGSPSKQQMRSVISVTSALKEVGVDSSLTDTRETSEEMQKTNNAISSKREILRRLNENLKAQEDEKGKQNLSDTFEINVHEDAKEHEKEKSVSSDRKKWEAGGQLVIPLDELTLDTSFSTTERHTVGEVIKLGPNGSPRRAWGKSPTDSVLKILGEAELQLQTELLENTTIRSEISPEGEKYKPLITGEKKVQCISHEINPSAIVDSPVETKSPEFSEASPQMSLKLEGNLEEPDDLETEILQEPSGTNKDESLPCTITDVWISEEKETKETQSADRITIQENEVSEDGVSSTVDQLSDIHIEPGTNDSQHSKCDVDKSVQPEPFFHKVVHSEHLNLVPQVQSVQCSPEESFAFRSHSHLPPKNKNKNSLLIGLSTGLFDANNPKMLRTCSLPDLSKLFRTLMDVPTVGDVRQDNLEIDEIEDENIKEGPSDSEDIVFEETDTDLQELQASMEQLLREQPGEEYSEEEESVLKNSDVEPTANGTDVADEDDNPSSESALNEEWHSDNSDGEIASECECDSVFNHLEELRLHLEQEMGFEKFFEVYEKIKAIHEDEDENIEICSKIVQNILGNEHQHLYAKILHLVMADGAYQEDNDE
The following applies: at 0.1 µM.

For assay [13], the target named is T5, Serine/threonine-protein kinase Nek1 (Homo sapiens). The following applies: at 1 µM.
The target in assay [14] is T6, Serine/threonine-protein kinase Nek2 (Homo sapiens) (UniProt P51955).
T6 sequence (whole entry): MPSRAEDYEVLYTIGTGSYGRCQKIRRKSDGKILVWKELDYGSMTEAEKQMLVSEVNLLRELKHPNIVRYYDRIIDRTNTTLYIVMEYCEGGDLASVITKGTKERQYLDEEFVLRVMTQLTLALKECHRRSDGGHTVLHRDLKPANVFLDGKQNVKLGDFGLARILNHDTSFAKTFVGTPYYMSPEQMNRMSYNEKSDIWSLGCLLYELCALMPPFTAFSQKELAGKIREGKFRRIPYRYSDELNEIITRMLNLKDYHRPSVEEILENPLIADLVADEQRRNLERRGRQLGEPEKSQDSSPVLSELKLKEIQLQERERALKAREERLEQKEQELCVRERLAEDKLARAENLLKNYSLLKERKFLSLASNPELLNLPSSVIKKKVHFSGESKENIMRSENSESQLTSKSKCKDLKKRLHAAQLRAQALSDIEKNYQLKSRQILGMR
The following applies: at 0.1 µM.

In assay [15] the target is T6, Serine/threonine-protein kinase Nek2 (Homo sapiens). Conditions: at 1 µM.
Assay [16] deals with Serine/threonine-protein kinase Nek6 (Homo sapiens) (UniProt Q9HC98). The following applies: at 0.1 µM.
Chain of Serine/threonine-protein kinase Nek6 (Homo sapiens) (Q9HC98 whole entry): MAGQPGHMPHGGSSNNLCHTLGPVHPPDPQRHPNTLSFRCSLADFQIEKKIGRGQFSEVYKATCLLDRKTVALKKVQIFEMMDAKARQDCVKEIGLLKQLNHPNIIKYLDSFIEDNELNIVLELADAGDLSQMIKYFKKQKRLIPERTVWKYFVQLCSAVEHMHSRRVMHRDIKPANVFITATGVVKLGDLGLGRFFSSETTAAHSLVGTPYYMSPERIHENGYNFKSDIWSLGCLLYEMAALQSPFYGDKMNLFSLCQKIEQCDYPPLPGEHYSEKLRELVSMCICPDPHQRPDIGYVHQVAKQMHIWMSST
Assay [17] shares this target. Conditions: at 1 µM.
For assay [18], the target named is Serine/threonine-protein kinase Nek7 (Homo sapiens) (UniProt Q8TDX7). Conditions: at 0.1 µM.
Chain of Serine/threonine-protein kinase Nek7 (Homo sapiens) (Q8TDX7 whole entry, looked up): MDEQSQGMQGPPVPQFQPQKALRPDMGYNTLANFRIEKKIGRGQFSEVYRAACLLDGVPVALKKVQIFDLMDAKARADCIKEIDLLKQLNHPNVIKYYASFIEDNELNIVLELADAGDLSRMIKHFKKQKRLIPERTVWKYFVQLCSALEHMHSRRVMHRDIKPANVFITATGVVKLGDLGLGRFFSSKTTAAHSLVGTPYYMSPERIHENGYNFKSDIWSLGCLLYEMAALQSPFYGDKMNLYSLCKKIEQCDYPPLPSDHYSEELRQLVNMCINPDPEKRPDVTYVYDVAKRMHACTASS
For assay [19] the target is unchanged. The following applies: at 1 µM.
Assay [20] addresses T7, Serine/threonine-protein kinase Nek9 (Homo sapiens) (UniProt Q8TD19).
T7 sequence (whole entry): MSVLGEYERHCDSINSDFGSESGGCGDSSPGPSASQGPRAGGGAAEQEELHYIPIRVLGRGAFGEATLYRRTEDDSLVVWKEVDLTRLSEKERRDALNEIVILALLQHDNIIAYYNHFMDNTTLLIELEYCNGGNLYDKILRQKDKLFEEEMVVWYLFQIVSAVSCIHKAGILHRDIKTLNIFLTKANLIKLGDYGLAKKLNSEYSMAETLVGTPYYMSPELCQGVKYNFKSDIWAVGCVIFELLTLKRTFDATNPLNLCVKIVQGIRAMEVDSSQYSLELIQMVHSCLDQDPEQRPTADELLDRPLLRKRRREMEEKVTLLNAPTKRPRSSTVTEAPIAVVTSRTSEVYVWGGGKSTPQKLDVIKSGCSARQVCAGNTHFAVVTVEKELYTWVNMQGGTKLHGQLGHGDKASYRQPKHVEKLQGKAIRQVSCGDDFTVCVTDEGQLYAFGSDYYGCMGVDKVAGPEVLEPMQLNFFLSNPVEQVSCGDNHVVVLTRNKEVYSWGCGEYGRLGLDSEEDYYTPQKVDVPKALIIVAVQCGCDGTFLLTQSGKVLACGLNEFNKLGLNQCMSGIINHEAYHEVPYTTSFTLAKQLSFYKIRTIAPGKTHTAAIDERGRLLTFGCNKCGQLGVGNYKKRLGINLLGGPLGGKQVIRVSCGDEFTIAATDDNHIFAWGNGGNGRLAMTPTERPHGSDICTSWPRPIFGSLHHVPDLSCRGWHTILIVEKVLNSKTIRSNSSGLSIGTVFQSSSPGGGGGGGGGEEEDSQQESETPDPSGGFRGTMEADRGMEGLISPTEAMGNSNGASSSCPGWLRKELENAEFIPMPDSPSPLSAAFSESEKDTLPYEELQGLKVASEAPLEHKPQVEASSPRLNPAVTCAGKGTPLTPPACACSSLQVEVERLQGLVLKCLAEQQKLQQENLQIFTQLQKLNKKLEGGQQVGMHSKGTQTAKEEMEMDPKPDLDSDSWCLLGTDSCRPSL
Conditions: at 0.1 µM.

Chain of Sphingosine kinase 1 (Homo sapiens) (Q9NYA1 whole entry): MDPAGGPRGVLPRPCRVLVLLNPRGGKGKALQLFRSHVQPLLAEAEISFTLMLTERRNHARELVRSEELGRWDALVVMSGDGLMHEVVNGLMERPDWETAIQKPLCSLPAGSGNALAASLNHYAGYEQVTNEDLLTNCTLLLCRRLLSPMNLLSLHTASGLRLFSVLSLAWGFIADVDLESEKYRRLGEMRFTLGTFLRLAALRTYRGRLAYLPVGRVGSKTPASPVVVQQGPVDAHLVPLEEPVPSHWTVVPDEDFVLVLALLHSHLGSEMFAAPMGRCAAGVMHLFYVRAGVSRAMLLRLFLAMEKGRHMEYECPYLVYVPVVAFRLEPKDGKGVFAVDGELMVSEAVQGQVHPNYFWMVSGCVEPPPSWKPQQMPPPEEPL

With `NS(=O)(=O)c1cccc(N/C=C2\C(=O)Nc3ccccc32)c1`, the inhibition is -0.2% in assay [1]; 0.81% in assay [2]; 0.83% in assay [3]; 2.24% in [4]; 3.93% in assay [5]; 4.81% in [6]. The inhibition in assay [7] turned out to be 3.57%; in [8] it was 6.37%; in [9] it was 4.39%; in [10] it was 6.35%; in assay [11], 14.5%; in [12], 2.63%. Besides, the inhibition in [13] was found to be 4.56%; in [14], 5.64%; in assay [15], 4.55%; in assay [16], 1.86%; in assay [17] it was 1.95%; in [18], 6.51%. In addition, the inhibition in assay [19] came out at 4.33%; in assay [20], 5.97%.
